Reference: the supplement of paper PMC10127200
Counter-ions that a name gives are not always drawn.

Each molecule was assayed on FB (assay: Euclidean distance of Cell Painting phenotypic profile (signed KS, 77 features) to DMSO centroid (dimensionless distance); 5 or 10 uM (library dependent); higher = stronger phenotypic change vs DMSO (phenoactivity)). Details: 48 h.
How it was run: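 Library compounds were applied at 10 or 5 uM, depending on the library, with 0.1% DMSO final, for 48 h to five cancer lines and a healthy fibroblast line. After staining, cells were imaged confocally at 20X across 9 fields per well, and Harmony extracted 77 features, each scored as a signed Kolmogorov-Smirnov statistic against vehicle wells on the same plate. Phenoactivity is the Euclidean distance between each profile and the median vehicle profile, with profiles first plate-position corrected, correlation-weighted and averaged over replicates at the top dose.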

Structure (SMILES)	Euclidean distance
CCCC(=O)OCOC(=O)C1=C(C)NC(C)=C(C(=O)OC)C1c1cccc(Cl)c1Cl (stereo not given) [Clevidipine Butyrate]	0.951
COc1ccc(CNCc2cccc3ccccc23)cc1	1.27
CC[C@H](c1ccc(O)cc1)[C@@H](CC)c1ccc(O)cc1 [Hexestrol]	0.95
CN[C@@H](C)C(=O)N[C@H](C(=O)N1CCC[C@H]1C(=O)Nc1snnc1-c1ccccc1)C1CCCCC1	1.38
O=C(O[C@@H]1C[C@@H]2C[C@H]3C[C@H](C1)N2CC3=O)c1c[nH]c2ccccc12 [Dolasetron Mesylate]	1.17
CCC(C)n1ncn(-c2ccc(N3CCN(c4ccc(OCC5COC(Cn6cncn6)(c6ccc(Cl)cc6Cl)O5)cc4)CC3)cc2)c1=O (stereo not given) [Itraconazole]	1.53
Cc1ccc(NC(=O)c2ccc(CN3CCN(C)CC3)cc2)cc1Nc1nc(-c2cccnc2)cs1 [Masitinib (AB1010)]	3.16
Cn1cnc2c1c(=O)[nH]c(=O)n2C [Theobromine]	0.792
NC(=O)c1cn(Cc2c(F)cccc2F)nn1 [Rufinamide]	1.23
CN(C)C(=O)COC(=O)Cc1ccc(OC(=O)c2ccc(NC(=N)N)cc2)cc1 [Camostat Mesilate]	0.645
COc1ccc2cc3[n+](cc2c1OC)CCc1cc2c(cc1-3)OCO2 [Berberine Sulfate]	2.36
Cc1cnc(Nc2ccc(OCCN3CCCC3)cc2)nc1Nc1cccc(S(=O)(=O)NC(C)(C)C)c1	4.43
COc1cc2nccc(Oc3ccc(NC(=O)NC4CC4)c(Cl)c3)c2cc1C(N)=O [Lenvatinib (E7080)]	3.36
CC(=O)N1C[C@H](O)C[C@H]1C(=O)O [Oxaceprol]	0.895
Cc1nc(C#Cc2ccnc(Cl)c2)c(C)n1-c1ccc(OC(F)(F)F)cc1	0.731
CO/N=C(\C(=O)N[C@@H]1C(=O)N2C(C(=O)O)=C(CSc3nc(=O)c(O)nn3C)CS[C@H]12)c1csc(N)n1 [Ceftriaxone Sodium Trihydrate]	0.836
CO[C@@H]1[C@@H](O[C@@H]2O[C@H](C)[C@@H](O[C@H]3C[C@@](C)(O)[C@@H](OC(=O)CC(C)C)[C@H](C)O3)[C@H](N(C)C)[C@H]2O)[C@@H](CC=O)C[C@@H](C)[C@@H](O)/C=C/C=C/C[C@@H](C)OC(=O)C[C@H]1OC(C)=O [Josamycin]	1.59
OCCN1CCN(CCCN2c3ccccc3Sc3ccc(Cl)cc32)CC1 [Perphenazine]	2.8
CS(=O)(=O)c1cccc(C[C@H](NC(=O)c2c(Cl)cc3c(c2Cl)CCN(C(=O)c2ccc4ccoc4c2)C3)C(=O)O)c1 [Lifitegrast]	1.16
N#CC(=C(/N)Sc1ccccc1N)/C(C#N)=C(\N)Sc1ccccc1N	1.57

Structure (SMILES)	Euclidean distance
CNCc1cc(-c2ccccc2F)n(S(=O)(=O)c2cccnc2)c1 [Vonoprazan Fumarate (TAK-438)]	1.23
CCN1CCN(Cc2ccc(Nc3ncc(F)c(-c4cc(F)c5nc(C)n(C(C)C)c5c4)n3)nc2)CC1 [Abemaciclib]	4.04
Nc1nc2[nH]cnc2c(=S)[nH]1 [Thioguanine]	0.807
CCC(=O)c1c(O)cc(O)cc1O [Flopropione]	1.39
C[C@]12CCC(=O)C=C1CC[C@@H]1[C@@H]2[C@@H](O)C[C@@]2(C)[C@H]1CC[C@]2(O)C(=O)CO [Hydrocortisone]	1.56
C[C@H](CS)C(=O)N1CCC[C@H]1C(=O)O [Captopril]	0.971
FCOC(C(F)(F)F)C(F)(F)F [Sevoflurane]	0.867
O=NN(CCCl)C(=O)NC1CCCCC1 [Lomustine]	1.05
CC(C)[C@H]1CC[C@H](C(=O)N[C@H](Cc2ccccc2)C(=O)O)CC1 [Nateglinide]	0.97
Cc1ccc(/C(=C\CN2CCCC2)c2cccc(/C=C/C(=O)O)n2)cc1 [Acrivastine]	0.976
COCCCN1CCC(NC(=O)c2cc(Cl)c(N)c3c2OCC3)CC1 [Prucalopride Succinate]	1.4
CN(C)Cc1c(C(=O)NCCOc2ccc(C(=O)NO)cc2)oc2ccccc12	3.8
Oc1c(Br)cc(Br)c2cccnc12 [Broxyquinoline]	1.03
O=C(O)c1cc(=O)c2ccccc2o1 [Chromocarb]	1.04
O=C1N=C(O)NC1(c1ccccc1)c1ccccc1 [Phenytoin sodium]	1.08
Cc1c(Cn2c(C)nc3c(C(=O)O)cc(N4CCOCC4)cc32)cccc1C(F)(F)F	1.21
CCn1cc(C(=O)O)c(=O)c2cc(F)c(N3CCN(C)CC3)cc21 [Pefloxacin Mesylate Dihydrate]	0.707
CCC(=O)O[C@@H](O[P@](=O)(CCCCc1ccccc1)CC(=O)N1C[C@H](C2CCCCC2)C[C@H]1C(=O)O)C(C)C [Fosinopril Sodium]	0.746
CCCC(=O)Nc1ccc(OCC(O)CNC(C)C)c(C(C)=O)c1 (stereo not given) [Acebutolol HCl]	1.3
Cc1c(-c2ccc(O)cc2)n(Cc2ccc(OCCN3CCCCCC3)cc2)c2ccc(O)cc12 [Bazedoxifene HCl]	4.82
